Source: PubChem BioAssay
Shown are actives, neighbours in structure and some others; about 3.9% of the full set was active somewhere.
CCHF vOTU inh-1: CCHFV vOTU protease inhibition; inhibition, % at 11.5 µM; actives 0.55% (n = 370,000); AID 651958; Pep-AMC fluorescence; in the data active means inhibition above about 30%; further: 0% = vehicle wells with enzyme and 100% = no enzyme wells
Anthrax LF inh2: inhibitors of Bacillus anthracis lethal factor protease; P15917; multiplex microsphere protease cleavage assay, LF; actives 0.12% (n = 360,000); inhibition, % at 10 µM; further: plate controls were buffer without enzyme for full effect and enzyme alone for no effect
Target sequence (P15917 whole entry, looked up): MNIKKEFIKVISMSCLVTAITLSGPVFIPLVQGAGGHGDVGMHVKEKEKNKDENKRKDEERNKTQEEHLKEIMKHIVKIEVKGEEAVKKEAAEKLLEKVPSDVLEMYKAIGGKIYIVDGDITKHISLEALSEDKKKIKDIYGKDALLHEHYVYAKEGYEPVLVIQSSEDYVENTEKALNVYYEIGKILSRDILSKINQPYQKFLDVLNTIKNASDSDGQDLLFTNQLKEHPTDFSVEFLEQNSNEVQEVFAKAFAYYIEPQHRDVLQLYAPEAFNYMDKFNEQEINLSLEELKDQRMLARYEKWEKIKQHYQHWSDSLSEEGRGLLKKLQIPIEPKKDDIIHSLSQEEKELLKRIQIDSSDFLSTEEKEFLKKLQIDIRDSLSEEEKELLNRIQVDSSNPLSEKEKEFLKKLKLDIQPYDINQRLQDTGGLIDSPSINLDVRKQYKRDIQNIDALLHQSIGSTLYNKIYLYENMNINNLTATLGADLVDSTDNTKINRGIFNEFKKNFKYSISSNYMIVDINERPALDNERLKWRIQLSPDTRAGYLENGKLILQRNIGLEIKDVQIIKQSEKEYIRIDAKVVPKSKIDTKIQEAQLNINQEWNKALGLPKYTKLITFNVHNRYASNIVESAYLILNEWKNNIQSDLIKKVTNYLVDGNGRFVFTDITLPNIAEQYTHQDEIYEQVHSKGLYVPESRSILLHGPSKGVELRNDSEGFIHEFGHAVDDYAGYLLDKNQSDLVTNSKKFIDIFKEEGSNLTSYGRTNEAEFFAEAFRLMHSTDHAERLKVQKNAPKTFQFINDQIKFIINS
SARS 3CLpro inh: SARS-CoV 3CLpro protease inhibition | recombinant SARS-CoV 3CLpro, quenched FRET peptide cleavage | inhibition, % at 6 µM | actives 0.14% (n = 290,000); in the data active means inhibition above about 12%
BoNT-F LC inh: BoNT F light chain protease inhibition. Multiplex microsphere protease cleavage assay, flow cytometry. actives 0.22% (n = 360,000). inhibition, % at 10 µM; in the data active means inhibition above about 35%, passing the limit was not always enough; inconclusive means no clear call, values can overlap the other calls; further: plate controls were buffer without enzyme for full effect and enzyme alone for no effect
Autofluor counter: flagged as autofluorescent in microsphere protease counterscreen; actives 3.1% (n = 360,000); compound autofluorescence counterscreen, microsphere flow cytometry; hits give high values; AID 624483; fluorescence intensity (test concentration not listed); in the data active means fluorescence intensity above about 16000; inconclusive means no clear call, values can overlap the other calls
BoNT A protease: BoNT A light chain protease inhibition | multiplex microsphere protease substrate cleavage, flow cytometry | inhibition, % at 10 µM | actives 0.17% (n = 360,000); further: plate controls were buffer without enzyme for full effect and enzyme alone for no effect
CCHF vOTU inh-2: CCHFV vOTU protease inhibition, confirmation. inhibition, % at 11.5 µM. AID 686976. actives 17% (n = 1,900). shares compounds with CCHF vOTU inh-1. Recombinant CCHFV vOTU, Pep-AMC fluorescence; in the data active means inhibition above about 30%
* = called active by the depositor. Unless noted, no stated cut-off is given here; in the data, active means inhibition above about 30%; inconclusive means no clear call, values can overlap the other calls; inactive means below that.

For COc1ccc(OC)c2c1cc(C(=O)N[C@H](C(=O)N1CCC(C(=O)O)CC1)C(C)C)n2C the results were CCHF vOTU inh-1 36*, Anthrax LF inh2 -14, SARS 3CLpro inh -5, BoNT-F LC inh -6, Autofluor counter 3254, BoNT A protease -3 and CCHF vOTU inh-2 20.
Screening CC(=O)Nc1ccc2sccc2c1 returned CCHF vOTU inh-1 -4, Anthrax LF inh2 -4, SARS 3CLpro inh -1, BoNT-F LC inh 0, Autofluor counter 4463 and BoNT A protease 0.
N#C/C(=C\N1CCOCC1)C(N)=O was read as CCHF vOTU inh-1 -9, Anthrax LF inh2 inconclusive, SARS 3CLpro inh 2, BoNT-F LC inh -6, Autofluor counter 3753 and BoNT A protease 6.
Screening O=C(CN1C(=O)c2cccc3cccc1c23)Nc1ccc2c(c1)OCO2 returned CCHF vOTU inh-1 -1, Anthrax LF inh2 -4, SARS 3CLpro inh 1, BoNT-F LC inh -8, Autofluor counter 9101 and BoNT A protease 1.
Screening CC(C)C12NC(=O)NC(=O)N1CCS2 (stereo not drawn) returned CCHF vOTU inh-1 0, Anthrax LF inh2 -7, BoNT-F LC inh -3, Autofluor counter 2926 and BoNT A protease 0.
Cc1nnc(N/N=C/c2ccc(-c3ccccc3F)o2)n1N was read as CCHF vOTU inh-1 79*, Anthrax LF inh2 0, SARS 3CLpro inh 6, BoNT-F LC inh 3, Autofluor counter 2701, BoNT A protease 0 and CCHF vOTU inh-2 5.
COc1ccc(CN2CCN(Cc3ccccc3C(F)(F)F)CC2)c(OC)c1 was read as CCHF vOTU inh-1 30*, Anthrax LF inh2 -8, SARS 3CLpro inh -1, BoNT-F LC inh 7, Autofluor counter 3648, BoNT A protease -3 and CCHF vOTU inh-2 -2.
Screening C=CC[C@@H](CC(=O)N(CCO)Cc1ccccc1)C(=O)N[C@H](COC(=O)[C@@H](CC=C)CC(=O)OC(C)(C)C)Cc1ccccc1 returned CCHF vOTU inh-1 37*, Anthrax LF inh2 -5, BoNT-F LC inh 6, Autofluor counter 3583, BoNT A protease 0 and CCHF vOTU inh-2 21.
For CCC(C)[C@@H](C(=O)OC)N(Cc1cn(Cc2ccccc2)nn1)S(=O)(=O)c1ccccc1Br (stereo partly drawn) the results were CCHF vOTU inh-1 2.
For COc1ccccc1C=NN=C(NN=Cc1ccccc1OC)NN=Cc1ccccc1OC the results were CCHF vOTU inh-1 69*, Anthrax LF inh2 -5, BoNT-F LC inh -9, Autofluor counter 3825, BoNT A protease 0 and CCHF vOTU inh-2 2.
CCc1cc(C(=O)O)c(NC(=O)/C=C/c2ccc(OC)c(OC)c2)s1 was read as CCHF vOTU inh-1 33*, Anthrax LF inh2 -3, SARS 3CLpro inh 6, BoNT-F LC inh -3, Autofluor counter 4100, BoNT A protease 0 and CCHF vOTU inh-2 9.
COc1ccc(-n2cc(CNCC3CCOCC3)c(-c3cccc(F)c3)n2)cc1 was read as CCHF vOTU inh-1 1, Anthrax LF inh2 -1, SARS 3CLpro inh -5, BoNT-F LC inh -7, Autofluor counter 2640 and BoNT A protease 0.
For Oc1ccc(NCc2cccc(OCc3ccccc3)c2)cc1 the results were CCHF vOTU inh-1 73*, Anthrax LF inh2 -7, SARS 3CLpro inh 2, BoNT-F LC inh -12, Autofluor counter 4119, BoNT A protease -1 and CCHF vOTU inh-2 -15.
For O=c1[nH]c(C2CCCN(S(=O)(=O)Cc3ccccc3)C2)nc2c1nnn2Cc1cccc(Cl)c1 (stereo not drawn) the results were CCHF vOTU inh-1 30*, Anthrax LF inh2 -3, SARS 3CLpro inh 1, BoNT-F LC inh -13, Autofluor counter 4109, BoNT A protease -1 and CCHF vOTU inh-2 -5.
O=C(NCc1ccc(OC(F)(F)F)cc1)C1CC(c2c(Cl)cccc2Cl)=NO1 (stereo not drawn) was read as CCHF vOTU inh-1 30*, Anthrax LF inh2 -4, SARS 3CLpro inh 10, BoNT-F LC inh -3, Autofluor counter 4260, BoNT A protease 0 and CCHF vOTU inh-2 4.
Screening COc1ccc(NC(=O)CSc2nnc(Cc3cccn3C)n2CCc2ccccc2)c(OC)c1 returned Anthrax LF inh2 -4, SARS 3CLpro inh 7, BoNT-F LC inh 1, Autofluor counter 7844 and BoNT A protease -1.
CCCn1c(SCC(=O)Nc2nnc(CC)s2)nnc1-c1ccco1 was read as CCHF vOTU inh-1 6, Anthrax LF inh2 7, SARS 3CLpro inh 6, BoNT-F LC inh inconclusive, Autofluor counter 4191 and BoNT A protease 1.
O=C(Nc1ccc2c(c1)OCO2)c1cccc(S(=O)(=O)N2CCOCC2)c1 was read as CCHF vOTU inh-1 2, Anthrax LF inh2 0, SARS 3CLpro inh 1, BoNT-F LC inh 1, Autofluor counter 4369 and BoNT A protease 0.
COc1ccccc1NS(=O)(=O)c1ccc(N/N=C/c2ccccc2OCC(=O)O)c([N+](=O)[O-])c1 was read as CCHF vOTU inh-1 30*, Anthrax LF inh2 -2, SARS 3CLpro inh 5, BoNT-F LC inh 0, Autofluor counter 3939, BoNT A protease 0 and CCHF vOTU inh-2 14.
Screening CCCNC(=O)c1c[nH]c2ccc(S(=O)(=O)N(C)c3ccc(OCC)cc3)cc2c1=O returned CCHF vOTU inh-1 12 and SARS 3CLpro inh 3.
Screening COc1cc(C(c2c(C(=O)O)[nH]c3ccccc23)c2c(C(=O)O)[nH]c3ccccc23)ccc1OCc1ccccc1 returned CCHF vOTU inh-1 39*, Anthrax LF inh2 -3, SARS 3CLpro inh 11, BoNT-F LC inh -1, Autofluor counter 3173, BoNT A protease 3 and CCHF vOTU inh-2 22.
`O=C(N/N=C1\C/C(=N\NC(=O)c2ccncc2)c2ccccc21)c1ccncc1` gave CCHF vOTU inh-1 93*, Anthrax LF inh2 -12, SARS 3CLpro inh -2, BoNT-F LC inh -6, Autofluor counter 4193, BoNT A protease 1 and CCHF vOTU inh-2 83*.
For CCCN=C1N(C)C[C@@H]2[C@@H]3C(=O)N(C)C(=O)[C@@H]3[C@](CC)(C(=O)OC)N12 the results were CCHF vOTU inh-1 1, Anthrax LF inh2 -2, BoNT-F LC inh -7, Autofluor counter 3670 and BoNT A protease 0.
`COc1ccc(NC(=O)[C@@H]2CCCN2C(=O)[C@@H]2Cc3ccccc3CN2C(=O)OC(C)(C)C)cc1` gave CCHF vOTU inh-1 35*, Anthrax LF inh2 -1, SARS 3CLpro inh -1, BoNT-F LC inh -6, Autofluor counter 5459, BoNT A protease -2 and CCHF vOTU inh-2 -6.
For CCCCCCCCN1C(=O)[C@@H](CC(=O)NCc2ccccc2)C[C@@]2(C(=O)OC)C1=C[C@H](C1CCCC1)O[C@@H]2C the results were CCHF vOTU inh-1 16.
For Cc1ccc(S(=O)(=O)Nc2ccccc2C(=O)Nc2nc(-c3ccc(F)cc3)cs2)cc1 the results were CCHF vOTU inh-1 30*, Anthrax LF inh2 0, SARS 3CLpro inh 6, BoNT-F LC inh -4, Autofluor counter 10562, BoNT A protease -1 and CCHF vOTU inh-2 -16.
